From PubChem
Rows were chosen to be rich in hits. Some 3.3% of all compounds tested hit in one or more screens of this group.
TPT1 inhibitor: C. albicans TPT1 enzyme inhibition; 0.81% of 300,000 active; recombinant caTPT1, FP RNA substrate dephosphorylation; inhibition, % at 5 µM;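 active = inhibition above the mean of all tested compounds plus 3 SD, set per screening campaign, cut at about 24% in these data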;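 also: plate controls were DMSO alone for no effect and ferristatin control at 100 nM for full effect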
Rpn11 inh: inhibitors of human proteasome Rpn11; human 26S proteasome, Ub4-pepOG fluorescence polarization; 20S core pre-blocked with epoxomicin; inhibition, % at 20 µM; O00487; 0.59% of 360,000 active;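 active = inhibition at 20 µM, scaled to each plate's controls, above about 33%, limit read from the data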
PHOSPHO1 block: blocks human PHOSPHO1 phosphatase activity; AID 1565; inhibition, % at 13.3 µM; recombinant PHOSPHO1, absorbance phosphatase assay; 1.1% of 290,000 active; in the data active = inhibition above about 60%
CTSL1 counter: blocks F. hepatica cathepsin L1 in PFM18AAP counter-screen; recombinant F. hepatica cathepsin L1, Z-Leu-Arg-MCA fluorescence; inhibition, % at 5.96 µM; 0.49% of 300,000 active; AID 1906;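 active = inhibition above the mean of all tested compounds plus 3 SD, set per screening campaign, cut at about 17% in these data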;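 also: 0% = plate median of test compound wells and 100% = 1 µM Z-Phe-Ala-diazomethylketone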
HNF4A DNA FP: change in binding of human HNF4 alpha to DNA | P41235 | HNF4a-FITC DNA binding, fluorescence polarization, 1 h | activity change, % at 10 µM | 0.3% of 360,000 active | AID 1224865; in the data active = activity change above about 30%, passing the limit was not always enough
Target sequence (P41235 whole entry, looked up): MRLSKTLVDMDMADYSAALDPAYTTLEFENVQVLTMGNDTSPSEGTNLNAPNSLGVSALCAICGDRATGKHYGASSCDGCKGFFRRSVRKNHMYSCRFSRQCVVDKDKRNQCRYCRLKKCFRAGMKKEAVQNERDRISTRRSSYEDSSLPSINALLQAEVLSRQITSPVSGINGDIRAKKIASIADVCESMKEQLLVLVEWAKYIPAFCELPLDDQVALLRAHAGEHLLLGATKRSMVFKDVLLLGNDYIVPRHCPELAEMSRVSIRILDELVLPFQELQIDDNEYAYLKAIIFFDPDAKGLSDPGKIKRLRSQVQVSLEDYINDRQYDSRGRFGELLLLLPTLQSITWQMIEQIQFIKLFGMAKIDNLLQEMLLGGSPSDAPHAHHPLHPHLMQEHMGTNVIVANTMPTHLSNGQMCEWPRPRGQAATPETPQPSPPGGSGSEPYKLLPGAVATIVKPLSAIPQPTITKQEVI
CendR NRP1 mod: alters CendR peptide binding to human NRP-1 | O14786 | FAM-RPARPAR peptide binding to NRP-1, fluorescence polarization | inhibition, % at 25 µM | 0.85% of 360,000 active | AID 602438;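 active = inhibition or corrected inhibition above about 18%, plus a signal ratio from 0.5 to 1.5, limit read from the data, passing the limit was not always enough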
Numbers without * were called inactive; / = no result shown; ! = a repeat was not active.

SMILES	TPT1 inhibitor	Rpn11 inh	PHOSPHO1 block	CTSL1 counter	HNF4A DNA FP	CendR NRP1 mod
Cc1ccnc(NS(=O)(=O)c2ccc(NC(=O)Cc3c(F)cccc3Cl)cc2)n1	1.3	-4.1	39.1	0.9	48.3*	0.7
CC(C)Cn1c(SCC(=O)c2c(N)n(C)c(=O)n(C)c2=O)nc2ccccc21	-0.7	-1.1	33.9	-1.0	1.0	-6.8
COc1cc(Nc2cccc(-c3ccccc3)n2)cc(OC)c1OC	/	-7.8	/	/	4.3	30.5*
COc1ccc2cc1Oc1ccc(cc1)C[C@H]1c3c(cc(OC)c4c3Oc3c(ccc5c3[C@H](C2)N(C)CC5)O4)CCN1C	/	1.1	/	/	76.4*	-0.3
CC(=O)N[C@@H](C)C(=O)OC(C)C(=O)Nc1cccc([N+](=O)[O-])c1 (some centres undefined)	/	-1.2	13.3	/	0.8	8.5
CN(C)CCOC(=O)C1(c2ccccc2)CCOCC1	-3.9	-4.0	-1.6	1.4	0.4	24.4*!
Cc1sc(NC(=O)c2ccco2)c(C(c2cccnc2)N2CCC(C)CC2)c1C (centres undefined)	3.4	7.0	-19.9	1.7	-3.4	4.5
NC(=O)COC(=O)c1c2c(nc3ccccc13)CCC2	1.2	4.1	27.7	-0.7	-6.1	20.0*
CC(C)CN(C(=O)Cn1ccccc1=O)C1CCS(=O)(=O)C1 (centres undefined)	/	1.6	/	/	1.9	7.4
Cc1ccc(CN2CCN(/N=C/c3cc(Br)cc(Br)c3O)CC2)cc1	-1.3	-7.8	-23.7	7.3	-1.7	-16.7
Cc1ccc(S(=O)(=O)N2CCN(C(=O)Cc3ccc(S(=O)(=O)N4CCOCC4)s3)CC2)cc1	2.3	2.5	24.0	-5.5	3.5	-2.9
CCOC(CNC(=O)c1cccc([N+](=O)[O-])c1)OCC	1.9	4.0	11.1	37.5*	4.7	-9.4
COc1cccc(NC(=O)CN(C)C(=O)CCCc2nc3ccccc3c(=O)[nH]2)c1	/	-2.8	/	/	-1.6	5.7
C/C(=C\c1ccccc1)C(=O)N1CCN(c2cccc(C(F)(F)F)c2)CC1	-2.1	-6.4	-9.3	-0.1	2.0	29.4*
O=C1c2cc(F)ccc2-n2c1nc1ccccc1c2=O	1.3	18.5	1.8	16.9*	-0.7	-10.8
CCOC(=O)Cc1c[nH]c2ccc([N+](=O)[O-])cc12	/	0.0	/	/	2.8	5.3
C=CC(=O)Nc1ccc(Nc2nc(NC3CCC(N(C)C)CC3)nc3c2ncn3C(C)C)cc1 (centres undefined)	/	1.8	/	/	18.0	27.0*
Cc1ccc2c(cnn2C(=O)CCCC(=O)NCc2ccc(F)cc2)c1	0.0	-4.5	17.6	87.1*	11.5	-13.5
COc1ccc(-n2c(CCc3ccccc3)nnc2SCC(=O)c2ccccc2)cc1	-0.6	4.3	-4.6	-5.8	2.6	1.7
Nc1c2c(nc3ccccc13)CCC2	-5.0	-2.2	-0.8	-0.3	34.9*	13.4
Cc1cccc(C(=O)NC2CCN(C(=S)NCc3ccco3)CC2)c1	-0.7	-9.3	-21.7	-1.7	1.7	18.2
O=S(=O)(/N=C(\c1ccccc1)N1CCOCC1)c1cccs1	3.3	-2.0	24.8	-1.7	-0.6	27.0*
C[C@H](NC(=O)c1nc[nH]c1C(=O)NC1CCN(C(=O)OC(C)(C)C)CC1)C(=O)OC(C)(C)C	-3.5	2.5	38.8	-0.8	0.4	0.3
C#CCOCCOCCOCCNc1nc(N2CCN(C(=O)CCCCCCCCCCNC(=O)[C@H](CCCCN)n3cc(C[C@@H](C)CC)nn3)CC2)nc(N2CCN(C(=O)CCCCCCCCCCNC(=O)[C@@H]([C@H](C)O)n3cc(C)nn3)CC2)n1	-0.6	38.1	/	0.5	65.0*	2.3
C#CCNC(=O)C[C@@H]1C[C@@]2(C(=O)OCC)CCCC=C2N(Cc2ccccc2)C1=O	/	/	/	/	2.8	9.5
SMILES	TPT1 inhibitor	Rpn11 inh	PHOSPHO1 block	CTSL1 counter	HNF4A DNA FP	CendR NRP1 mod
CCOC(=O)N1CCN(C(=O)C2CCN(C(=O)c3ccccc3C)CC2)CC1	/	6.9	/	/	-5.2	-42.6
COc1ccc(N2CCN(C(CNC(=O)C(=O)NCCc3c[nH]c4ccccc34)c3ccco3)CC2)cc1 (centres undefined)	0.5	2.3	-12.5	1.8	2.2	12.9
COc1ccccc1CNC(=O)COc1ccc(S(=O)(=O)N2CCCC2)cc1	-0.7	0.6	31.9	-3.8	-0.3	10.5
Brc1cccc(-c2nc3ccc(Br)cn3c2Cc2ccsc2)c1	/	-4.8	/	/	0.1	-4.7
C#CCOCCOCCOCCNc1nc(N2CCN(C(=O)[C@H](CCCCN)n3cc(CN)nn3)CC2)nc(N2CCN(C(=O)[C@H](CCCCN)n3cc(CN)nn3)CC2)n1	/	-7.3	/	/	59.4*	32.1*
Cc1ccccc1CSCC(=O)NCc1ccco1	0.4	1.5	-17.8	-1.4	-2.8	-7.1
CSc1ccc(NC(=O)NCc2cccnc2)cc1	0.4	0.3	14.0	-3.1	0.1	6.4
CCOC(=O)C1(CC)CC(CSc2nc3ccccc3[nH]2)OC1=O (centres undefined)	-2.2	-2.2	-8.4	-1.7	-2.1	-7.5
CN1C[C@@H]2C(c3ccc(Cl)nc3)C3(c4ccccc4)CC2(C3)[C@H]1c1ccccc1 (some centres undefined)	-3.2	-17.2	35.3	10.9	4.7	23.3*
CCCCC(O)(CCCC)C(=O)NN(C(=O)OCC)c1ccccc1	4.4	0.0	4.1	0.8	0.7	5.4
Cn1cc(CN2CCN(Cc3ccccc3)C(CCO)C2)c(-c2ccccc2)n1 (centres undefined)	-5.5	2.4	-45.6	-1.8	0.6	1.0
CC(C)c1ccccc1NC(=O)c1cnccn1	-3.4	1.7	-20.1	2.4	3.1	58.8*
COc1ccc(C(=O)Nc2cccnc2)cc1S(=O)(=O)N1CCOCC1	0.3	2.8	-6.8	0.6	-1.9	-1.5
Cc1ccc(OCc2nnc(SCCN3CCOCC3)n2C)cc1	3.2	2.5	73.5*	-0.4	2.4	2.3
Cc1cccc(OCC(=O)Nc2ccc(CN3CCOCC3)cc2)c1C	0.7	2.4	-12.4	0.5	3.5	9.2
COc1cccc(NC(=O)CN(C)C(=O)c2ccccc2OCc2c(C)noc2C)c1	3.6	-3.6	/	26.6*	2.7	15.1
C/C(Cl)=C/CSc1nn2c(=O)c3ccccc3nc2s1	2.8	0.0	39.5	-2.5	1.9	25.7*
Cc1ccc(NC(=O)C2CCCN(S(=O)(=O)c3c(C)noc3/C=C/N(C)C)C2)cc1F (centres undefined)	16.8	0.0	-2.6	16.7*	1.4	7.0
Cc1ccc(NC(=O)NC2CC(=O)N(c3ccc4c(c3)OCCO4)C2)c(C)c1 (centres undefined)	-0.4	-0.6	/	-2.4	-1.4	-10.0
CCc1cc(C(=O)NNC(=S)NCc2ccccc2)cs1	-2.5	0.4	91.4*	2.2	4.5	3.8
COc1ccc(C(=O)Oc2c(OC)cc(C(=S)N3CCOCC3)cc2OC)cc1OC	-1.0	1.1	-159.2	-5.7	-2.2	4.8
COc1cccc(C(CNc2ccc(S(=O)(=O)N3CCN(C)CC3)cc2[N+](=O)[O-])N(C)C)c1 (centres undefined)	/	-9.2	/	/	3.0	3.0
Fc1ccc(NC(=S)Nc2ccc(F)c(Cl)c2)cc1Cl	-4.3	6.8	95.0*	2.4	1.7	-2.7
